HT1080 IDH1KD tx = HT-1080 IDH1 knockdown cell toxicity (counter line); HT-1080 IDH1 knockdown viability, ATP luminescence, 48 h; Potency, µM (titrated, usually from 46.1 µM), inactives show top-dose activity, negative = toxicity, usual class: cytotoxic; 2% of 360,000 active; AID 686971;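 also: potency is read from the fitted curve at half-maximal effect; 0% = DMSO wells and -100% = cell-free medium wells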
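Luminescent ATP read-out (CellTiter-Glo, 10 min at room temperature) after 48 h compound exposure at 37 °C gave viability of IDH1-knockdown HT-1080 cells. Activity was normalised to DMSO and cell-free wells, then fitted as concentration-response curves.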
IL-1B inflam inh = inhibitors of inflammasome signaling (IL-1 beta secretion); 4.7% of 360,000 active; THP-1 LPS/ATP IL-1B secretion, AlphaLISA, 16 h; stronger effect = lower value; AID 743279; activity change, % at 57.5 µM; in the data active = activity change below about -50%; inconclusive = mostly about -30% to -49%
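Secreted IL-1B measured by AlphaLISA bead assay after 16 h compound exposure of THP-1 cells; compounds (final up to 57.5 uM) added 1 h before LPS (250 ng/mL) and ATP (1.25 mM) stimulation; lower signal means less secretion.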
DT40 TDP1 CPT = DT40-hTDP1 cell growth loss with CPT. 12% of 420,000 active. Potency, µM (titrated, usually from 46.2 µM), for inactives: top-dose activity change, negative = growth inhibition, most hits filed as inhibitors. chicken DT40 Tdp1-/-;hTDP1 cells + 20 nM CPT, ATP luminescence, 48 h. AID 686979; also: potency is read from the fitted curve at half-maximal effect; nearly all actives have a fitted effect of over 55% in size
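Chicken DT40 Tdp1-/- cells complemented with human TDP1, 400 cells/well, exposed to compounds plus 20 nM camptothecin for at least 48 h at 37 C; viability read as ATP content by CellTiter-Glo luminescence.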
HT1080NT lethal = kills 2HG-producing HT-1080-NT fibrosarcoma cells; HT-1080-NT fibrosarcoma viability, CellTiter-Glo ATP luminescence, 48 h; 1.6% of 360,000 active; Potency, µM (top dose mostly 46.1 µM), for the others: at the top dose activity, negative = less viability, usual class: cytotoxic;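 also: NT is the 2HG producing partner of a matched IDH1 knockdown line; potency is read from the fitted curve at half-maximal effect; 0% = DMSO-treated cells and -100% = media-only wells without cells; nearly all actives have a fitted effect of over 55% in size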
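Viability of the 2HG-overproducing fibrosarcoma line after 48 hours of compound exposure at 37 degrees C was determined by luminescence with CellTiter-Glo, and concentration-effect curves were then fitted and categorized.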
TDP1 cell noCPT = qHTS for Inhibitors of human tyrosyl-DNA phosphodiesterase 1 (TDP1): qHTS in cells in absence of CPT. AID 686978, 2013. 15% of 420,000 active. Potency, µM (series often up to 46.2 µM), without a hit: at the top dose activity change, negative = growth inhibition, most hits filed as inhibitors. DT40 Tdp1-/- hTDP1 cells, no CPT, ATP luminescence, 48 h; also: potency is read from the fitted curve at half-maximal effect; nearly all actives have a fitted effect of over 55% in size
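Growth kinetics read by CellTiter-Glo luminescence after ≥48 hr at 37 °C. Cells: DT40 Tdp1-/- stably carrying human TDP1, 400 per well, compound exposure in the absence of CPT (DMSO vehicle).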
* hit, by the source's call; i = inactive; ? = inconclusive; . = no result given; [ ] = remark or other dose. Sampled rows, rich in hits. Any-hit rate of the full collection: about 19%. Unless noted, calls follow the shape of the dose curve; as a rule, active = well fitted curve in the direction sought with a large enough effect; inconclusive = small, poorly fitted or top-dose-only effect, or another doubt; inactive = no such curve, though single readings can be large; an effect the other way counts as inactive or inconclusive. Unless noted, % is scaled to controls: 0 for no effect and ±100 for the full control effect.

SMILES | HT1080 IDH1KD tx | IL-1B inflam inh | DT40 TDP1 CPT | HT1080NT lethal | TDP1 cell noCPT
COc1ccc(NC(=S)/N=C(\N)Nc2nc(C)c3ccc(C)cc3n2)cc1 | -8% | 0 | 18µM* | -9% | ?
CC1=NN(C(=O)c2ccc(Cn3nc(C)c([N+](=O)[O-])c3C)cc2)C(O)(C(F)(F)F)C1 (stereo unspecified) | 1.8µM* | 6 | ? | 4.5µM* | -20%
CCOC(=O)N1CCC(=NNC(N)=O)C1 | -7% | 2 | 22% | -8% | -1%
Cc1cc(C)nc(-n2nc(C)cc2NC(=O)CNCc2ccccc2)n1 | -4% | 35 | -29% | 1% | ?
CC1(c2ccc(Cl)cc2)NC(=O)N(CC(=O)Nc2cccnc2Cl)C1=O (stereo unspecified) | 3% | 10 | ? | 5% | -10%
CCOC(=O)N1CCN(C2=C(NS(=O)(=O)c3ccccc3)C(=O)c3ccccc3C2=O)CC1 | -25% | 6 | 13µM* | ? | ?
CC(Oc1ccccc1)C(=O)Nc1nc2c(s1)C(=O)CC(C)(C)C2 (stereo unspecified) | 2% | -11 | -4% | 3% | -6%
Cc1ccc(S(=O)(=O)c2nc(-c3ccco3)oc2SC(C)C)cc1 | 0% | -24 | ? | -4% | ?
Cc1cc(C)n2c(NC3CCCC3)c(-c3ccc(F)cc3)nc2n1 | 3% | 20 | ? | 12% | 18µM*
Cc1cccc(N2CCN(C(=O)Cn3nc(Cc4ccncc4)c4ccccc4c3=O)CC2)c1C | -1% | -12 | ? | 1% | ?
COc1ccc2c(c1)CCc1sc(NC(=O)c3ccco3)nc1-2 | 17% | 6 | ? | 30% | ?
COC(=O)C1=C(C)N(Cc2ccccc2)C(=NCc2cc(OC)c(OC)c(OC)c2)N[C@H]1c1cccc(F)c1 | 4% | ? | 12µM* | -3% | 8.2µM*
COc1cccc(NC(=S)NCc2ccc3c(c2)cc(C)n3C)c1 | -5% | -28 | -20% | -18% | 16µM*
Cc1ccc(NC(=O)c2nn(C34CC5CC(CC(C5)C3)C4)cc2[N+](=O)[O-])cc1 | -20% | -24 | 23µM* | 1% | ?
COc1ccccc1CNC(=O)C(NS(=O)(=O)c1ccc2c(c1)CCN2C(C)=O)C(C)C (stereo unspecified) | . | . | -3% | . | -14%
CCC1(C)N(O)C(C)(C)C(c2ccc(F)cc2)=[N+]1[O-] (stereo unspecified) | 13% | -10 | -1% | 19% | -9%
COc1cc(OC)cc(C(=O)N2CCC(c3ccncc3)CC2)c1 | . | . | -18% | . | -12%
CCOC(=O)C1=C(CSc2nc(-c3ccncc3)ccc2C#N)OC(N)=C(C#N)C1c1ccc(OC)cc1 (stereo unspecified) | 9% | -29 | ? | 1% | 16µM*
O=C(COC(=O)c1ccccc1O)NCC1COc2ccccc2O1 (stereo unspecified) | -3% | 0 | -8% | -3% | ?
Cc1ccc(CN2C(=O)c3ccccc3C2c2nnnn2-c2c(C)cccc2C)cc1 (stereo unspecified) | -21% | -8 | ? | -6% | 29µM*
CCC(C)NC(=O)Cn1cnc2sc(C)c(S(=O)(=O)N3CCN(c4ncccn4)CC3)c2c1=O (stereo unspecified) | 1% | 4 | 8% | 16% | 2%
Cc1ccccc1-n1c(SCc2cccc(F)c2)nc2[nH]ncc2c1=O | ? | -74* | ? | ? | ?
Oc1ccc(Cl)cc1C=Nc1ccc2c3c(cccc13)CC2 | 0% | 25 | 2% | 2% | -10%
COc1ccc(C(=O)n2nnc3ccccc32)cc1Br | 6% | -14 | 16µM* | -2% | ?
CC(CCc1ccccc1)NC(=O)CCN1N=C(c2ccccc2)CCC1=O (stereo unspecified) | 8% | ? | 1% | 12% | -12%
SMILES | HT1080 IDH1KD tx | IL-1B inflam inh | DT40 TDP1 CPT | HT1080NT lethal | TDP1 cell noCPT
COc1nc(-c2ccccc2)cc(-c2ccc(OC)c(OC)c2)n1 | ? | -19 | ? | -8% | 21µM*
O=C(CSc1nc2ccccc2nc1Cc1ccc(Cl)cc1)N1CCN(c2ccccc2F)CC1 | . | . | 16µM* | . | 21µM*
COc1ccc(N=Cc2c(OC)ccc3ccccc23)cc1 | ? | 7 | 3% | ? | -30%
CCC(=O)N1CCc2cc(S(=O)(=O)CCC(=O)N3CCN(c4ccccc4Cl)CC3)ccc21 | . | . | 18µM* | . | ?
COc1ccc(CN2CCC(C(=O)Nc3ccc(Oc4cccnc4)cc3)CC2)cc1 | -13% | i | ? | -1% | -11%
COc1ccc(-c2sc3cc(OC)c(OC)cc3c2C#CCO)cc1 | ? | -23 | 18µM* | -28% | ?
COc1ccccc1-n1cc(C(=O)NCCN2Cc3ccccc3OC(c3ccsc3)C2)cn1 (stereo unspecified) | . | . | 6%[9.04 µM] | . | -27%
CCCCCOC(=O)c1[nH]c2c(c1C)C(=O)CC(c1ccco1)C2 (stereo unspecified) | 0.016µM* | 79 | 0.18µM* | 0.1µM* | 0.16µM*
Cc1cccc(N2CCN(C(=O)CCN3C(=S)NC(C)(C)CC3C)CC2)c1C (stereo unspecified) | -17% | -23 | ? | -26% | ?
CC(C)(C)OC(=O)NCc1ccc(CNC(=O)c2[nH]cnc2C(=O)N[C@@H](Cc2ccccc2)C(=O)OC(C)(C)C)cc1 | -1% | ? | 18µM* | -12% | 21µM*
Cc1nc(Nc2ccc(O)cc2)c2c3c(sc2n1)CCCC3 | -24% | 14 | ? | ? | ?
CN1CCC(Nc2ncc3ncnc(Nc4ccc(F)c(Cl)c4)c3n2)CC1 | . | . | ? | . | 21µM*
CC(=O)N1CCCc2cc(S(=O)(=O)NCCC3=CCCCC3)ccc21 | ? | 23 | 10µM* | -9% | 11µM*
CNC(=O)c1ccsc1NC(=O)c1sc2ccccc2c1Cl | -16% | -1 | 13µM* | ? | ?
Cc1ccc(C)c(NC(=O)CCN2C(=O)[C@@H]3Cc4ccccc4CN3C2=O)c1 | ? | -9 | -3% | 26% | -22%
COc1ccc(-c2cc(C(F)(F)F)nc(NCCc3ccccc3)n2)cc1 | . | . | 23µM* | . | 26µM*
CN1CCN(c2nc3c(=O)[nH]c(N)nc3n2C2OC(CO)C(O)C2O)CC1 (stereo unspecified) | . | . | -12% | . | -5%
CCCCCN1CC(=O)N2[C@@H](Cc3c([nH]c4ccccc34)C2(C)C)C1=O | -6% | 35 | ? | -3% | ?
O=C(c1cccc(F)c1)N1CCC2(CC1)CN(Cc1ccccc1)C2 | . | . | -3% | . | -7%
O=C(Nc1ccccc1N1CCN(c2ccc(F)cc2)CC1)c1ccccc1 | 21% | ? | 23µM* | 14% | 18µM*
CC1(C(=O)NS(=O)(=O)Cc2ccccc2)CCN1C(=O)Cc1ccccc1 (stereo unspecified) | 8% | 0 | 5% | 2% | -12%
CCN1C(=NCCOC)N[C@@H](c2cccc(C(F)(F)F)c2)C(C(=O)OC)=C1C | -4% | ? | 21µM* | -16% | 18µM*
Fc1ccccc1CNc1ncnc2sccc12 | ? | -8 | 4.1µM* | -4% | 8.2µM*
CCOC(=O)c1scc(-c2ccccc2)c1S(=O)(=O)Nc1ccccc1OC | . | . | 18µM* | . | 21µM*
O=C(NN=Cc1ccc2c(c1)CCN2)c1cccs1 | 0% | -2 | ? | 4% | 15µM*
Clc1cc(Br)ccc1OCCOCCN1CCCC1 | -14% | -91* | ? | 0% | ?
O=C(O)C(Cc1ccccc1)n1c(=S)[nH]c2ccccc2c1=O (stereo unspecified) | 2% | 33 | -7% | 1% | ?
NS(=O)(=O)c1ccc(N=Nc2c(O)ccc3ccccc23)cc1 | 1% | -29 | -13% | ? | ?

Assay outcomes deposited in PubChem by National Center for Advancing Translational Sciences (NCATS).
